# According to article PMC11062922 (Nature Chemical Biology, 2023):
# Where two headings read alike, the source gives them in different places.
# How the values were obtained:
# Design in all cases: species or system human, MV4-11 + K-562 + COLO205 + SK-N-BE2 + OVCAR-8
# RIOK2 = details: read-out: apparent Kd, compound concentrations: 100 nM and 1000 nM (sheet 'Samples'), n = 1
# ADCK1 = details: read-out: apparent Kd, compound concentrations: 100 nM and 1000 nM (sheet 'Samples'), n = 1
# CDK17 = details: read-out: apparent Kd, n = 1
# CSNK1A1 = details: read-out: apparent Kd, compound concentrations: 100 nM and 1000 nM (sheet 'Samples'), n = 1
# MARK2 = details: read-out: apparent Kd, n = 1
# PHKG2 = details: read-out: apparent Kd, n = 1
# STK16 = details: read-out: apparent Kd, n = 1
# STK3 = details: read-out: apparent Kd, n = 1
# TNIK = details: read-out: apparent Kd, n = 1
# CSNK1E = details: read-out: apparent Kd, n = 1
# MAPK8 = details: read-out: apparent Kd, n = 1
# ATM = details: read-out: apparent Kd, compound concentrations: 100 nM and 1000 nM (sheet 'Samples'), n = 1
# PRKAA2 = details: read-out: apparent Kd; compound concentrations: 100 nM and 1000 nM (sheet 'Samples'), CATDS: 2.2132106558792702E-2; n = 1
# [1] = compound concentrations:100 nM and 1000 nM (sheet 'Samples')
smiles,measurement,setting,value
COC(=O)c1cccc(NC(=O)NC2CCN(c3ccnc(Nc4cc(OC)c(OC)c(OC)c4)n3)C2)c1 (stereo not drawn) [GSK1379767A],potency estimated from few doses,RIOK2; CATDS: 9.3299595876540298E-2,2110 nM
O=C(O)C(F)(F)F.O=c1[nH]ccc2nc(N[C@@H]3CCNC3)nc(Nc3ccc4c(c3)S(=O)(=O)CC4)c12 [GSK2181306A],potency estimated from few doses,ADCK1; CATDS: 1.2751360912585E-2,448 nM
same,potency estimated from few doses,"CDK17; compound concentrations: 100 nM and 1000 nM (sheet 'Samples'), CATDS: 9.5654152520578493E-3",979 nM
same,potency estimated from few doses,CSNK1A1; CATDS: 1.4603210367733301E-2,330 nM
same,potency estimated from few doses,"MARK2; compound concentrations: 100 nM and 1000 nM (sheet 'Samples'), CATDS: 1.1093040316995199E-2",635 nM
same,potency estimated from few doses,"PHKG2; compound concentrations: 100 nM and 1000 nM (sheet 'Samples'), CATDS: 1.09538750738594E-2",657 nM
same,potency estimated from few doses,RIOK2; CATDS: 8.1231795228866102E-3,1810 nM
same,potency estimated from few doses,"STK16; compound concentrations: 100 nM and 1000 nM (sheet 'Samples'), CATDS: 9.1549687714340792E-3",1130 nM
same,potency estimated from few doses,"STK3; compound concentrations: 100 nM and 1000 nM (sheet 'Samples'), CATDS: 1.36866990132516E-2",381 nM
same,potency estimated from few doses,"TNIK; compound concentrations: 100 nM and 1000 nM (sheet 'Samples'), CATDS: 1.2529799183739801E-2",467 nM
CCN(CC)Cc1ccc(Nc2nccc(-c3cnn4ncccc34)n2)cc1 [GW780056X],potency estimated from few doses,ADCK1; CATDS: 2.0575256748511801E-2,1200 nM
same,potency estimated from few doses,"CDK17; compound concentrations: 100 nM and 1000 nM (sheet 'Samples'), CATDS: 2.15986885679498E-2",1030 nM
same,potency estimated from few doses,"CSNK1E; compound concentrations: 100 nM and 1000 nM (sheet 'Samples'), CATDS: 7.3916034222461E-2",72.1 nM
same,potency estimated from few doses,"MAPK8; compound concentrations: 100 nM and 1000 nM (sheet 'Samples'), CATDS: 2.1413758236852699E-2",1050 nM
c1ccc(-c2n[nH]cc2Nc2ccnc3ccccc23)nc1 [GW694077X],potency estimated from few doses,CSNK1A1; CATDS: 2.3053021042780501E-2,2030 nM
same,potency estimated from few doses,"CSNK1E; compound concentrations: 100 nM and 1000 nM (sheet 'Samples'), CATDS: 2.3726321551731398E-2",1790 nM
same,potency estimated from few doses,"MAPK8; compound concentrations: 100 nM and 1000 nM (sheet 'Samples'), CATDS: 2.3443095841232799E-2",1880 nM
same,potency estimated from few doses,RIOK2; CATDS: 3.1389541451057497E-2,683 nM
NS(=O)(=O)c1cccc(-c2ccc3c(NC(=O)C4CC4)n[nH]c3c2)c1 [SB-741905],potency estimated from few doses,ATM; CATDS: 0.31609765928995098,205 nM
CC(C)(CO)CNC(=O)c1ccc2c(c1)/C(=N/Nc1ccc(S(N)(=O)=O)cc1)C(=O)N2 [GW301784X],potency estimated from few doses,CDK17; [1],212 nM
CN[C@H](C#Cc1c(F)ccc2c1/C(=C/c1[nH]ccc1OC)C(=O)N2)CO.Cl [RO0283049-001],potency estimated from few doses,"CDK17; compound concentrations: 100 nM and 1000 nM (sheet 'Samples'), CATDS: 2.52216381525E-2",797 nM
same,potency estimated from few doses,"MAPK8; compound concentrations: 100 nM and 1000 nM (sheet 'Samples'), CATDS: 2.3865575859687099E-2",951 nM
same,potency estimated from few doses,PRKAA2,1240 nM
same,potency estimated from few doses,"STK16; compound concentrations: 100 nM and 1000 nM (sheet 'Samples'), CATDS: 2.2828381206070801E-2",1110 nM
same,potency estimated from few doses,"STK3; compound concentrations: 100 nM and 1000 nM (sheet 'Samples'), CATDS: 2.5923871339058099E-2",733 nM
CN(C)c1ccc2c(c1)/C(=C/Nc1ccc(S(N)(=O)=O)cc1)C(=O)N2 [GW416469X],potency estimated from few doses,"STK3; compound concentrations: 100 nM and 1000 nM (sheet 'Samples'), CATDS: 7.8286215558842895E-2",1330 nM
Cc1occc1-c1nc(N)c(OC[C@@H](N)Cc2c[nH]c3ccccc23)cc1-c1cc2c(C)n[nH]c2cn1 [GSK1660450B],potency estimated from few doses,CSNK1E; [1],144 nM
same,potency estimated from few doses,MARK2; [1],639 nM
same,potency estimated from few doses,STK3; [1],93.5 nM
same,potency estimated from few doses,TNIK; [1],696 nM
CNCC1CCn2c(c(C3=C(c4cn(C)c5ccccc45)C(=O)NC3=O)c3ccccc32)C1 (stereo not drawn) [RO0318676-000],potency estimated from few doses,"CDK17; compound concentrations: 100 nM and 1000 nM (sheet 'Samples'), CATDS: 2.8092729884281801E-2",1740 nM
NS(=O)(=O)c1ccc(NC=C2C(=O)Nc3ccc4ncsc4c32)cc1 [GW589933X],potency estimated from few doses,"CDK17; compound concentrations: 100 nM and 1000 nM (sheet 'Samples'), CATDS: 2.5834512792532401E-2",479 nM
same,potency estimated from few doses,"CSNK1E; compound concentrations: 100 nM and 1000 nM (sheet 'Samples'), CATDS: 1.7679596648165999E-2",1500 nM
same,potency estimated from few doses,"STK3; compound concentrations: 100 nM and 1000 nM (sheet 'Samples'), CATDS: 3.1819272048607197E-2",295 nM
same,potency estimated from few doses,"TNIK; compound concentrations: 100 nM and 1000 nM (sheet 'Samples'), CATDS: 5.8590994029209698E-2",89.2 nM
COc1cc[nH]c1/C=C1\C(=O)Nc2ccc(F)c(C#C[C@@H](O)[C@@H](N)[C@@H](C)O)c21 [RO0283120-000],potency estimated from few doses,CDK17; [1],774 nM
same,potency estimated from few doses,MAPK8; [1],942 nM
same,potency estimated from few doses,MARK2; [1],803 nM
same,potency estimated from few doses,PHKG2; [1],669 nM
same,potency estimated from few doses,STK16; [1],1230 nM
same,potency estimated from few doses,STK3; [1],680 nM
O=C1N=C(NCCc2cccs2)S/C1=C\c1ccc2ncccc2c1 [RO4508348-000],potency estimated from few doses,ATM; CATDS: 0.23427621692245501,314 nM
